# In ChEMBL document CHEMBL4513216, “Probing the Open Global Health Chemical Diversity Library for Multistage-Active Starting Points for Next-Generation Antimalarials” (ACS Infect Dis, 2020):
# The campaign covered roughly 68,000 compounds. About 2,700 (4%) showed an effect of 50% or more. Shown is part of a subset that was picked to be rich in strong results.
# Tested on: Plasmodium berghei
# Test: Screen against P. berghei liver stage (PbLuc), transformed with Luciferase, at 2uM
# Assay type: functional, HepG2
# Conditions: tested at 2 uM
row,SMILES,INHIBITION
1,CCOCc1nnc(NCc2ccsc2)o1,-19.14%
2,c1cncc(N2CCO[C@H]3CN(CC4CCOC4)C[C@H]32)c1 (stereo partly specified),19.51%
3,Cc1cc(N2CCN(Cc3ccsc3)C(CCO)C2)nc(N)n1 (stereo unspecified),34%
4,CC(C)NC(=O)C1CCc2nnc(CNC(=O)C3CC3)n21 (stereo unspecified),52.23%
5,Cc1cnn(CC2CCCN2C(=O)c2cccc(CC#N)c2)c1 (stereo unspecified),-17.11%
6,O=C(c1cnccn1)N1C[C@@H]2[C@@H](C1)OCC(=O)N2CC1CCCC1,31.65%
7,Cc1ccc(C)c(CS(=O)(=O)CC(=O)NCCCOC(C)C)c1,22.1%
8,CCOC1COC2(CCN(Cc3ccc4c(c3)OCO4)CC2)C1 (stereo unspecified),-59.24%
9,Cc1nc(C2CCCN(C(=O)C3=NN(C(C)C)C(=O)CC3)C2)no1 (stereo unspecified),21.24%
10,Cc1cc(NC2CCc3ncnn3C2)n2nc(C(F)(F)F)nc2n1 (stereo unspecified),-30.02%
11,Cc1cnc2c(S(=O)(=O)NCC3CCOC3)cccc2c1 (stereo unspecified),1.61%
12,COc1cccc(S(=O)(=O)NC(=O)COc2c(C)cccc2C)c1,60.31%
13,Cc1nc(CN2CCC3(CC2)CCN(C(=O)c2cscn2)C3)cs1,36.75%
14,Cc1cc(C)n(C2CN(Cc3noc(C4CC4)n3)C2)n1,-14.28%
15,Cc1ccc(-c2cn[nH]c2C2CCCN(c3nccc(N)n3)C2)cc1 (stereo unspecified),58%
16,CCc1ncc(C(=O)N2CCCN(C3CCCCC3)CC2)cn1,-35.1%
17,C=C(C)COc1ccccc1CN1CCCC(C(=O)NCCCO)C1 (stereo unspecified),-25.95%
18,CS(=O)(=O)Cc1ccc(CNc2ncc(C#N)cc2Cl)cc1,-35.5%
19,CC(C)N1C(=O)CN(CCCO)CC1(C)C,-4.81%
20,COCCn1cncc1-c1nc2c([nH]1)CC(C)(C)CNC2=O,8.54%
21,Cc1cc(NCc2ccco2)nc2[nH]nc(N)c12,-0.89%
22,NC1CC(C(F)(F)F)=NC=C1c1ccc(Cl)cc1 (stereo unspecified),-19.36%

row,SMILES,INHIBITION
1,CCS(=O)(=O)c1ncc(CN(C)C)n1Cc1ccccc1,-2.93%
2,CC(=O)N1CCN(Cc2ccc(F)cc2)CC2(CC(=O)N(C)C2)C1 (stereo unspecified),44.68%
3,OCCN(Cc1ccccc1)Cc1nc(-c2ccc3c(c2)OCO3)no1,-48.83%
4,Cc1cc2c(N3CCC(N(C)CCc4cnn(C)c4)CC3)ncnc2s1,-15.4%
5,CSc1ccc(C(=O)C2CCCN(C(=O)CCn3cncn3)C2)cc1 (stereo unspecified),55.25%
6,COCCNC(=O)CN(C)C(C)c1nc(C)no1 (stereo unspecified),-4.01%
7,COCc1cc(N2C[C@@H](C)[C@](O)(C3CC3)C2)ncn1,8.09%
8,CC1CCN(CCNC(=O)c2scnc2Cl)CC1,47.87%
9,CNC(=O)COC1COC2(CCN(Cc3cccnc3)CC2)C1 (stereo unspecified),28.88%
10,O=C(NCC1(Sc2ccccc2)CC1)c1c[nH]nn1,66.4%
11,COc1cccc(F)c1-c1nc2c([nH]1)c(C1CC1)nn2C,21.14%
12,Cc1ccnc(C2CCN(C(=O)c3cnn(C)c3)CC2)n1,11.74%
13,COCCNC(=O)NC1(c2ccccc2F)CC1,54.49%
14,N[C@H]1CN(C(=O)c2ccc(Cl)cc2F)C[C@@H]1C1CC1,19.54%
15,CCOc1ccccc1CNC(=O)N(CC)C(C)c1cccnc1 (stereo unspecified),21.97%
16,COc1cc(C2(C(=O)N3CCN(CC(C)(C)O)CC3)CC2)ccc1C,17.48%
17,CC(C)NC1CCc2[nH]c(=O)ccc2C1 (stereo unspecified),-13.79%
18,Cc1nc(CNC(=O)C(C)Oc2ccccc2F)no1 (stereo unspecified),-8.04%
19,CC(Cc1ccc2c(c1)OCO2)c1cn(CCN2CCCC2)nn1 (stereo unspecified),69.71%
20,O=C(Nc1nccs1)C1CCCN1Cc1ccccn1 (stereo unspecified),12.47%
21,CCn1cc(C(=O)N2CCOC(c3nc(-c4cccs4)no3)C2)cn1 (stereo unspecified),-36.52%
22,CC(=O)Nc1ccc(CNc2ccn(Cc3ccccc3)n2)cc1,35.56%

row,SMILES,INHIBITION
1,Cc1cc(C(=O)NCC2CCS(=O)(=O)C2)ccc1NC(=O)c1ccco1 (stereo unspecified),-34.12%
2,Cc1noc([C@H]2COC[C@H]3CN(C(=O)Cc4ccccc4F)C[C@H]32)n1,15.89%
3,CN(Cc1ccccc1)C(=O)c1nc(S(C)(=O)=O)n2ccccc12,3.9%
4,Cn1cc(C(=O)N2CCSc3ccccc32)ccc1=O,50.05%
5,OCCn1nccc1C1CCN(CCOc2cccc(F)c2)CC1,53.98%
6,Cc1cnccc1CN1C[C@@H](O)[C@H](Oc2cccc(F)c2)C1,8.5%
7,CC(C)C(=O)N1CCC2(CCCN(CCOc3ccccc3)C2)C1 (stereo unspecified),21.89%
8,COc1ccccc1OCCCc1cncc(C(N)=O)c1,-69.92%
9,COc1ccccc1OCC(=O)N1C[C@@H]2CN(C)CCO[C@@H]2C1,32.04%
10,Cc1ccc([C@@H]2CN(C(=O)c3cc(C)no3)C[C@H]2NC(=O)C2CC2)cc1,0.94%
11,COc1cc(C2(C(=O)NCCn3ccnc3)CCCC2)ccc1C,-64.32%
12,CCOCCN1CCc2cncnc2C1,31.51%
13,O=C(c1ccnn1COc1ccc(Cl)cc1)N1CCOCC1,8.56%
14,CC(NC(=O)NCC1(c2ccc(F)cc2)CC1)c1nncn1C (stereo unspecified),-7.13%
15,O=C([C@@H]1COC[C@H]2CN(C3CCCC3)C[C@H]21)N1CCC(F)CC1,9.45%
16,CCOCCC1(CNC(=O)c2ccc(C)nc2)CCCC1,-9.5%
17,Cc1cccc(Cn2cc(C)c(N)n2)c1,62.99%
18,COc1cccc(C(=O)C2CCCN(c3cc(C#N)ccn3)C2)c1 (stereo unspecified),-45.86%
19,CS(=O)(=O)CCS(=O)(=O)Cc1cc(Cl)c2c(c1)OCCCO2,72.05%
20,COc1ccccc1NC(=O)c1[nH]nc(C(C)C)c1Br,-2.93%
21,Cc1nc(C(=O)N(C)C2CC(=O)N(Cc3ccccc3)C2=O)cs1 (stereo unspecified),50.42%
22,CCN(C(=O)NCc1cccnc1N(C)C)C(C)c1cccnc1 (stereo unspecified),57.75%
